Measured values from PubChem BioAssay (NCI).
Where “and” joins values, the source holds several entries; their conditions need not be identical. Identical values can stand only once. The panel holds about 83,000 compounds, 20% with a hit somewhere; the sample as a whole holds those more often.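 A percent growth of 40 corresponds to 60% growth inhibition; 0 means no net growth; -100 means all cells died. Active threshold: below 10.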 Unmarked numbers belong to inactive results. Calls of active or inactive are those of the source.

How the values were obtained:
Assay in all cases: NCI-60 one-dose screen, 48 h (100 = growth as untreated, 0 = no growth, -100 = all killed)
Details in all cases: 10 µM unless noted
T-47D breast = test system: T-47D breast
BT-549 breast = test system: BT-549 breast
MDA-MB-435 melanoma = test system: MDA-MB-435 melanoma
SW-620 colon = test system: SW-620 colon
MCF7 breast = test system: MCF7 breast
HCT-116 colon = test system: HCT-116 colon
HCC-2998 colon = test system: HCC-2998 colon
KM12 colon = test system: KM12 colon
MDA-MB-468 breast = test system: MDA-MB-468 breast

SMILES	growth (T-47D breast)	growth (BT-549 breast)	growth (MDA-MB-435 melanoma)	growth (SW-620 colon)	growth (MCF7 breast)	growth (HCT-116 colon)	growth (HCC-2998 colon)	growth (KM12 colon)	growth (MDA-MB-468 breast)
O=C(Nc1ccc(F)cc1)Nc1nc2ccc([N+](=O)[O-])cc2s1	-18.1% (active)	-53.2% (active)	0.0184% (active)	7.92% (active)	1.6% (active)	1.02% (active)	11.8%	9.04% (active)	-23.4% (active)
Cc1nc2sccn2c1-c1nnc(SCc2ccccc2)o1	74.5%	119%	97.4%	105%	74.2%	91.6%	103%	98.5%	52%
N#C/C(=C/c1ccc(Cl)cc1)c1nnc(NC(=O)c2ccc(-n3c(=O)[nH]c4ccccc4c3=O)cc2)s1	64.2%	40%	84.7%	73.8%	38%	46.4%	23.5%	23.6%	34.9%
COc1ccc(NC(=O)CSc2nnc(-c3ccc(-c4nc5ccc(Cl)cc5[nH]4)cc3)o2)cc1	75.9%	4.02% (active)	17.8%	20.3%	42.2%	9.94% (active)	109%	29.6%	86.2%
O=C(Nc1ccc(Br)cc1)Nc1ccc(-c2ccc3c(c2)NC(=O)/C3=C\c2ccc[nH]2)cc1	12.1%	17.2%	39.7%	21%	8.33% (active)	35%	38.8%	-22.6% (active)	-5% (active)
COc1cc(C2CC(c3ccc(S(=O)(=O)NCCNc4nc(N(C)C)nc(N5CCOCC5)n4)cc3)=Nc3c(N)nc(N)nc3N2)cc(OC)c1OC (configuration not stated)	95%	95.2%	104%	99%	95.1%	90%	109%	100%	95.4%
Nc1cccc(-n2c(COc3ccc(I)cc3)nc3ccccc32)c1	54.6% and 99.2%	92.6% and 99.7%	95.9% and 99.7%	86.3% and 104%	67.9% and 98.9%	76% and 102%	118% and 113%	87.9% and 99.6%	72.2% and 102%
O=[N+]([O-])c1cccc(-c2nnc3c(/C=C/c4ccc(F)cc4)nc4ccccc4n23)c1	74.3%	87.5%	102%	96.1%	28.4%	81.1%	105%	97.6%	0.494% (active)
O=C1/C(=C/c2cccc3c2OCO3)Cc2c(F)cc(Br)cc21	95.2%	123%	104%	114%	84.2%	104%	117%	110%	105%
Cc1ccc2c(c1)/C(=C/C(=O)c1cc3ccccc3oc1=O)C(=O)N2	72.8%	68.8%	75.5%	-94.7% (active)	55.9%	18.9%	106%	86.9%	-69.3% (active)
Cc1ccc(-c2cc(-c3ccccc3)[nH]c(=O)c2C#N)cc1	73.5%	88.5%	107%	97.8%	75.1%	94.3%	114%	91.2%	89.4%
CN(C)c1nc(NCCNS(=O)(=O)c2ccc(C(=O)/C=C/c3ccc(Cl)cc3)cc2)nc(N2CCOCC2)n1	10.3%	12.8%	-53.6% (active)	-66.9% (active)	-67% (active)	-95.5% (active)	-94.4% (active)	-76.9% (active)	-83.2% (active)
COC(=O)c1cccc(Oc2ccc(NC(=O)Nc3cc(C(F)(F)F)ccc3F)cc2)c1	47%	64.7%	92.4%	89.7%	61.8%	60.7%	96.9%	75.3%	71.5%
